Assay: small-molecule microarray binders of probe aNog, primary screen, biochemical, biotinylated probe, 635/667 nm fluorescence (AID 1115);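 further: probe is biotinylated aNog protein used at 0.15 µg/mL for 1 h at 4 C; z-score combines 667 nm fluorescence of each spot with its signal to noise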
Settings: higher = more signal

Row | Compound | composite z-score
1 | O=C(O)[C@@H]1[C@@H]2C(=O)N(c3ccccc3)C(=O)[C@@H]2C[C@@H]1Sc1ccccc1 | -0.0554
2 | CCCCN1CC=CC23O[C@@H]4/C=C\CCC(C)OC(=O)C4[C@H]2C(=O)N(CCCO)[C@@H]3C1=O (some centres undefined) | -0.362
3 | CN(C)C(=O)[C@]1(CCC(=O)OC(C)(C)C)N=C(c2ccc(OCCCO)cc2)O[C@@H]1c1ccccc1CN=[N+]=[N-] | 1.13
4 | CCCCCC1=C2CNC(C)(C(=O)OC)C=C2C(C)C1=O (centres undefined) | 1.17
5 | CCOC(=O)C[C@H]1[C@H](OC(=O)c2cc3ccccc3oc2=O)[C@@H](NC(=O)c2ccc3ccccc3n2)c2cc(OCCCO)ccc2N1C(=O)Cc1ccc(OC)cc1 | -0.0428
6 | CS(=O)(=O)CCOC(=O)C1=CC(CCCO)=CC(c2ccc(CN3CCCC3)cc2)N(Cc2sc3ccccc3c2Cl)C=C1C(=O)OCCS(C)(=O)=O (centres undefined) | 1.49
7 | NC(=O)NCC#Cc1ccc2c(c1)[C@]1(C(=O)N2)[C@H](c2ccccc2OCCO)N2[C@H](c3ccccc3)[C@H](c3ccccc3)OC(=O)[C@H]2[C@@H]1C(=O)NC[C@H](O)c1ccccc1 | -0.213
8 | CC(C)N1C(=O)c2ccccc2[C@@H](C(=O)NCCN2CCOCC2)[C@@H]1c1ccc(CO)cc1 | -0.321
9 | COCCOC(=O)N1C(=O)[C@@]2(c3cc(C#CC4=CCCCC4)ccc31)[C@H](C(=O)Nc1nc3ccccc3s1)[C@H]1C(=O)O[C@H](c3ccccc3)[C@H](c3ccccc3)N1[C@@H]2c1ccc(O)cc1 | -0.483
10 | COc1ccc(CCNC(=O)[C@@]2(Sc3ccc(C)cc3)CC(=O)N(Cc3ccccc3C(F)(F)F)[C@@H]2c2ccc(CO)cc2I)cc1 | 0.924
11 | COc1ccc([Si](C)(C)[C@H]2[C@H](CC(=O)N3CCC[C@H]3CO)O[C@@]3(C(=O)N(Cc4ccc(N5CCOC5=O)cc4)c4ccccc43)[C@@H]2C)cc1 | -0.172
12 | COc1cc(OC)c(C(O)C2C=CC3C(=O)N(Cc4ccccc4)C(=O)C3N2n2cnnc2)cc1Br (centres undefined) | 0.665
13 | [N-]=[N+]=Nc1ccccc1C[C@@]1(C(=O)N2CCOCC2)N=C(c2ccc(OCCCO)cc2)O[C@@H]1c1ccccc1 | -0.738
14 | Cc1ccc(C(C)CC(O)C2C=CC3C(=O)N(c4ccccc4)C(=O)C3N2Nc2ccccc2)o1 (centres undefined) | 1.5
15 | CCOC(=O)C[C@H]1[C@H](OC(=O)c2ccc(C(=O)c3ccccc3)cc2)[C@@H](NC(=O)c2ccc(-c3ccccc3)cc2)c2cc(OCCCO)ccc2N1C(=O)Cc1ccc(OC)cc1 | -0.468
16 | CCOC(=O)C1=C[C@@H](C(C)C)N(S(=O)(=O)c2ccc(C)cc2)[C@H]1c1ccc(C(F)(F)F)cc1 | 0.868
17 | C=C[C@H]1C(C(=O)OCC)=CC[C@@H](c2ccccc2)N1S(=O)(=O)c1ccc(C)cc1 | -0.289
18 | CCCCCCCCCCC(O)C1C=CC2C(=O)N(c3ccccc3)C(=O)C2N1Nc1ccc(C#N)cc1 (centres undefined) | -0.889
19 | O=C1C[C@]2(c3ccc([N+](=O)[O-])cc3)C(=O)N(C3CC3)c3cc(CO)ccc3[C@H]2N1CC12CC3CC(CC(C3)C1)C2 | 0.632
20 | C=C[C@H](C)[C@H](OC(=O)Nc1ccc(SC)cc1)c1ccc(OCCO)cc1 | 0.576
21 | O=C1OCCC=C[C@H]2OC34C=CCN(c5ccc6ccccc6c5)C(=O)[C@H]3N(CCCO)C(=O)[C@@H]4C12 (some centres undefined) | 0.181
22 | CCCCN1CC=CC23O[C@@H]4/C=C\CCCOC(=O)C4[C@H]2C(=O)N(CCO)[C@@H]3C1=O (some centres undefined) | -0.158
23 | COc1cc2c(cc1O)C(c1cccs1)N(Cc1cc3c(cc1Br)OCO3)CC2 (centres undefined) | 1.03
24 | CCCC[C@@H](O)C1=C(COc2ccccc2)C[C@H]2C(=O)N(Cc3ccccc3)C(=O)[C@H]2[C@H]1CO | -0.213
25 | COc1cc(C(O)C2C=CC3C(=O)N(C)C(=O)C3N2Nc2ccccc2)cc(OC)c1OC (centres undefined) | 2.22
26 | COCCOC(=O)N1C(=O)[C@@]2(c3cc(C#CCCO)ccc31)[C@H](c1ccc(OCCO)cc1)N1[C@H](c3ccccc3)[C@H](c3ccccc3)OC(=O)[C@H]1[C@@H]2C(=O)Nc1nc2ccccc2s1 | 0.0947
27 | C=CCNC(=O)[C@@H]1[C@H]2C(=O)O[C@H](c3ccccc3)[C@H](c3ccccc3)N2[C@H](c2ccc(OCCO)cc2)[C@@]12C(=O)N(C(=O)OCCOC)c1ccc(C#Cc3ccc(OC)cc3)cc12 | -0.272
28 | N#Cc1ccc(NN2C(C(O)c3ccc(Br)cc3)C=CC3C(=O)N(c4ccccc4)C(=O)C32)cc1 (centres undefined) | 2.03
29 | CCCC=C(CCC)[C@@H](NC(=O)C(C)(C)C)c1ccc(C(=O)OC)cc1 | 1.98

Source: PubChem BioAssay
